GSIS activator: GLuc luminescence reporter in INS-1E cells, primary screen for activators of glucose-dependent secretion of insulin | INS-1E GLuc reporter insulin secretion, 2-3 h | activation, % at 16.6 µM | 370,000 compounds, 0.61% hits;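 active = lowest replicate activation of at least 40%, so every replicate reaches that level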;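 note: 0% = median of neutral control wells and 100% = median of IBMX positive control wells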
MLL AF4-AF9 inh: inhibitors of AF4 peptide binding to AF9, primary screen, biochemical, AlphaScreen, biotin-AF4 peptide, FLAG-AF9, single point; Protein AF-9 (Homo sapiens), P42568; inhibition, % at 10 µM; 350,000 compounds, 0.47% hits; AID 651704, 2012;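 active = every replicate reaching a set inhibition limit, whatever the replicate mean, cut at about 25% in these data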;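 note: 0% = plate neutral control median and 100% = total signal loss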
PGC1a acetyl inh: inhibitors of PGC1a acetylation signal, primary screen, cell-based, U2OS, AlphaScreen, inhibitor mode. AlphaScreen anti-acetyl-lysine; with virally co-expressed GCN5 acetyltransferase. 350,000 compounds, 0.17% hits. inhibition, % at 15.6 µM;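 active = every replicate shows inhibition of at least 40%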;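 note: 0% = neutral control wells and 100% = positive control wells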
RAD52 anneal inh: RAD52 DNA annealing inhibitors, primary screen, biochemical, FRET, single point, set 2; 360,000 compounds, 0.46% hits; inhibition, % at 18.7 µM; recombinant RAD52 DNA annealing, FRET fluorescence; DNA repair protein RAD52 homolog (Homo sapiens), P43351;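 active = every replicate showing at least 50% inhibition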
ERAP1 HTS inh: human ERAP1 aminopeptidase inhibitors, primary screen, biochemical, single point, plate reader. 340,000 compounds, 0.15% hits. recombinant ERAP1, Leu-AMC fluorescence, 60 min. inhibition, % at 10.7 µM. Endoplasmic reticulum aminopeptidase 1 (Homo sapiens), Q9NZ08;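 active = mean replicate inhibition of at least 30%, or all replicates individually reaching that 30% level; inactive = mean below 30% and not every replicate reaching it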;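 note: 0% = neutral control wells and 100% = L-leucinethiol positive control wells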
RAD54 inh: inhibitors of human RAD54 branch migration, primary screen, biochemical, fluorescence, single point. RAD54 Holliday junction branch migration, FAM/BHQ fluorescence. inhibition, % at 10.4 µM. 360,000 compounds, 0.14% hits. AID 602329, 2012;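 active = mean normalized replicate activity at least 40 and at least half of replicates scoring 40 or more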;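 note: 0% = median of neutral control wells and 100% = median of positive control wells; inhibitors cause a drop in the FAM fluorescence signal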
Target sequence (Q92698 whole entry, looked up): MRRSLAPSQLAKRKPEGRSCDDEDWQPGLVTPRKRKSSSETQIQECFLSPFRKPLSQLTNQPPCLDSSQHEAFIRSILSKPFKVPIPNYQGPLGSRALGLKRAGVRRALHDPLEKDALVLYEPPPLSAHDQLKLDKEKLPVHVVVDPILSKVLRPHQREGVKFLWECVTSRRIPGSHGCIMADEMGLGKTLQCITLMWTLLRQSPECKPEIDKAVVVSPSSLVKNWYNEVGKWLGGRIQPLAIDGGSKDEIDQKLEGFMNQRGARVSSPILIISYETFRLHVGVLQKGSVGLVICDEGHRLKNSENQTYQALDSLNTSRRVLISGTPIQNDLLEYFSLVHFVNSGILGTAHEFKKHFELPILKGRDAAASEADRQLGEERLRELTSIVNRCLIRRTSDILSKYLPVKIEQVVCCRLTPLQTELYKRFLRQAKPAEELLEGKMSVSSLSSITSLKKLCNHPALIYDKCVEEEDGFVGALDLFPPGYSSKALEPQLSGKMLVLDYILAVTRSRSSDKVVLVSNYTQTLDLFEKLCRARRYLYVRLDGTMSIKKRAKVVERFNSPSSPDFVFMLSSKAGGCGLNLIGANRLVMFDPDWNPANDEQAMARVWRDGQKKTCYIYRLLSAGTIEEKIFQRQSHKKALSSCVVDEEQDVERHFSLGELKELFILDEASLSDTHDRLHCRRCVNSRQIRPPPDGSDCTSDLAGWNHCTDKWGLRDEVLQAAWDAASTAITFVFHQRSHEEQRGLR
* marks the source's active call; other numbers are inactive results; nt = no result given; ! = a repeat was not active. Hits are enriched below; roughly 1.4% of the tested compounds scored in any of these assays.

SMILES | GSIS activator | MLL AF4-AF9 inh | PGC1a acetyl inh | RAD52 anneal inh | ERAP1 HTS inh | RAD54 inh
COc1cccc(C#Cc2ccc([C@H]3[C@@H](CO)N4C(=O)CN(C(=O)c5ccncc5)C[C@@H]34)cc2)c1 | -11 | -2 | -13 | -9 | 0 | nt
COc1ccc(C2CC(=O)C(c3ccc(C)cc3)=CN2Cc2ccccc2)cc1 (stereo not drawn) | 159* | nt | nt | -6 | 0 | nt
C[C@@H]1CN([C@H](C)CO)C(=O)c2cc(C#CC3(O)CCCC3)cnc2O[C@H]1CN(C)C(=O)C1CCOCC1 | 11 | -4 | 5 | 6 | 2 | 8
c1ccc(CN2CCC3CC2c2cc(N4CCCCC4)ccc23)cc1 (stereo not drawn) | 11 | 22 | -1 | -31 | -4 | -8
C[C@@H]1CN([C@H](C)CO)C(=O)CCCn2cc(nn2)CO[C@H]1CN(C)S(=O)(=O)c1cccs1 | 41*! | 0 | -4 | 7 | -3 | -10
CCOc1ccccc1N1CCN(C(=O)C2=CC=CN3CCS(=O)(=O)N=C23)CC1 | -7 | -1 | 1 | 7 | 56* | 6
Cc1ccccc1S(=O)(=O)N[C@@H]1CC[C@@H](CCn2cc(Cc3ccccc3)nn2)O[C@H]1CO | -2 | -1 | 61* | -4 | 3 | 2
CNC(=O)C[C@@H]1CC[C@H]2[C@@H](COc3ccc(NC(=O)c4ccccc4Cl)cc3C(=O)N2C)O1 | -3 | -1 | 1 | 9 | -2 | 8
O=C(c1cccnc1)N1CC(=O)N2[C@H](CO)[C@@H](c3ccc(/C=C/c4ccccc4)cc3)[C@@H]2C1 | -15 | 12 | -6 | -16 | nt | nt
C[C@H](O)[C@@H]1CN2CCc3ccc(-c4ccc5c(c4)OCO5)cc3[C@@H]2C[C@@H]1N(C)C(=O)c1cccc(Cl)c1 | 188* | nt | nt | -87 | -1 | nt
COCC(=O)N1C[C@@H](C)[C@H](OC)CN(C)C(=O)c2ccc(NC(=O)c3ccc(OC)cc3)cc2OC[C@H]1C | -10 | nt | 4 | nt | nt | nt
CC(C)CC#Cc1ccc([C@@H]2[C@H](CO)N3C(=O)CN(S(C)(=O)=O)C[C@@H]23)cc1 | -1 | nt | nt | nt | nt | nt
CCCN(C)C[C@H]1OCCCC[C@@H](C)Oc2ccc(NC(=O)Nc3ccc(OC)cc3)cc2C(=O)N([C@@H](C)CO)C[C@H]1C | -4 | 12 | 7 | 53* | 2 | -3
C[n+]1c2n(c3ccccc31)N=C(c1ccccc1)CS2 | -7 | -2 | 7 | 9 | -4 | 4
CO[C@H]1CN(C)C(=O)c2cc(NC(=O)Nc3ccc(Cl)c(Cl)c3)ccc2OC[C@@H](C)NC[C@H]1C | 3 | nt | -8 | 52* | nt | 31
CN1CCN(C(=O)C[C@@H]2CC[C@H](NC(=O)Cc3ccccn3)[C@@H](CO)O2)CC1 | 6 | -4 | 3 | 4 | -2 | -5
COc1ccc2c3c([nH]c2c1)[C@@H](CO)N(Cc1nccs1)CC31CCN(Cc2nccs2)CC1 | 3 | 0 | -3 | nt | nt | nt
O=C(Nc1ccccc1)N1C[C@@H]2[C@H](c3ccccc31)[C@H](CO)N2C(=O)c1ccncc1 | 0 | -12 | 13 | 2 | 1 | 14
O=C1CSC(c2ccccn2)N1c1ccc(Br)cc1 (stereo not drawn) | 43* | -2 | 1 | -18 | 0 | nt
C[C@H](CO)N1C[C@H](C)[C@H](CN(C)C(=O)Nc2cc(F)ccc2F)Oc2cc(C#CC3CC3)ccc2S1(=O)=O | -10 | nt | -5 | nt | nt | nt
CN1CCN(C(=O)C[C@H]2CC[C@@H]3[C@H](COc4ccc(NC(=O)C5CCCC5)cc4C(=O)N3C)O2)CC1 | -8 | 1 | 4 | -2 | 2 | nt
c1ccc(-c2nc(N3CCOCC3)c3ccccc3n2)nc1 | nt | nt | 11 | nt | nt | 2
CN(C)CC(=O)N[C@H]1CC[C@H](CCn2cc(CN(C)C)nn2)O[C@H]1CO | 0 | 13 | 6 | 73* | 1 | -15
CCCN(C)C[C@@H]1Oc2cc(C#CCC(C)C)ccc2S(=O)(=O)N([C@@H](C)CO)C[C@H]1C | -21 | 1 | nt | -15 | -2 | nt
CN1C(=O)N(C)N(Cc2ccccc2)C(=O)N1Cc1ccccc1 | 1 | -4 | nt | -6 | -1 | nt
SMILES | GSIS activator | MLL AF4-AF9 inh | PGC1a acetyl inh | RAD52 anneal inh | ERAP1 HTS inh | RAD54 inh
Cc1ccc(S(=O)(=O)N(C)C[C@H]2Oc3ncc(-c4ccncc4)cc3C(=O)N([C@H](C)CO)C[C@H]2C)cc1 | -3 | 0 | -8 | 4 | 1 | 5
COc1cccc(OCc2nc3c4cnn(-c5ccccc5)c4ncn3n2)c1 | 57* | nt | 7 | nt | nt | 10
COc1ccc2c3c(n(C)c2c1)[C@@H](CO)N(CC1CCCC1)CC31CCN(C(C)=O)CC1 | 2 | 2 | nt | -195 | 1 | nt
COC(=O)C1=C(C)N(Cc2cccc(C(F)(F)F)c2)C(=NCc2ccc3c(c2)OCO3)NC1c1ccc(Cl)cc1 (stereo not drawn) | 146* | nt | nt | -59 | -1 | nt
CCCn1c(C)cc(C)c(C#N)c1=O | 43* | nt | nt | nt | nt | nt
COc1ccc(NC(=O)N2CCCCN3[C@@H](CO)[C@H](c4ccc(-c5ccccc5F)cc4)[C@@H]3C2)cc1 | -19 | -2 | -21 | 60* | 0 | 4
C[C@@H]1CN([C@@H](C)CO)C(=O)c2cc(-c3ccccc3)cnc2O[C@H]1CN(C)C(=O)c1ccccn1 | 4 | -4 | -1 | 9 | -1 | 6
Cc1c(CCC(=O)NCCCCCC(=O)O)c(=O)oc2cc3occ(-c4ccccc4)c3cc12 | 8 | 0 | 12 | -41 | 35* | -18
CN(C)CCCNC(=O)[C@@H]1[C@@H](CO)[C@@H]2Cn3c(ccc(-c4ccccc4)c3=O)[C@@H]2N1C | 8 | 0 | nt | 9 | 0 | 2
C[C@@H]1CN([C@@H](C)CO)C(=O)Cc2cc(NC(=O)Nc3ccc4c(c3)OCO4)ccc2O[C@H]1CN(C)S(=O)(=O)c1cccs1 | -4 | nt | -2 | nt | nt | 5
CCOC(=O)C1(CCOc2ccccc2)CCN(Cc2ccc(O)cc2)CC1 | -7 | 2 | 6 | 4 | 0 | -2
O=C1C=C(/C=C/c2ccccc2)C[C@@H](c2ccc(F)cc2)C1 | -11 | 9 | -14 | -8 | 0 | 7
